# Data: the supplement of paper PMC12494721
# Columns and labels:
# Details in all cases: 20 µM; incubation time: 27 h, anaerobic, 37 °C;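 for the amine columns active = adjusted P below 0.05 in both replicates with a change the same way and a mean fold change under 0.8 or over 1.25; inactive = the rest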
# [1] = tested on: Clostridium sporogenes DSM 1664; assay: growth (OD595) fold change vs plate DMSO controls (fold change (ratio)); higher = more growth
# Procedure, shortened: (§1)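 The measure reported is growth, taken as fold change against the median of DMSO controls on the same plate. Anaerobic mGAM cultures in 96-well plates (27 h, 37 °C) were read at 595 nm, blank-subtracted, corrected for compound background using 20 µM compound solutions in water, and multiplied by a calibration factor of 5 to give OD. Any fold change above 1.5 became NA, and 2 biological replicates were averaged.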
# Escherichia coli IAI1 [2] = assay: as above
# Procedure, shortened: as §1
# [3] = tested on: Klebsiella aerogenes DSM 30053; assay: as above
# Procedure, shortened: as §1
# [4] = tested on: Ruminococcus gnavus DSM 108212; assay: as above
# Procedure, shortened: as §1
# [5] = tested on: Klebsiella aerogenes DSM 30053; assay: fold change of Histamine concentration vs plate DMSO controls (fold change (ratio)); higher = more amine produced, active = hit call of the paper (significant change in both replicates, either direction)
# Procedure, shortened: (§2)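 Anaerobic mGAM cultures of four gut bacterial strains were grown at 37 °C for 27 h in 80 µL wells, starting at OD 0.1 before 1:1 dilution. Compounds were at 20 µM final (sweeteners 50 µM). Whole cultures were extracted with cold acetonitrile/methanol containing 0.1% formic acid and centrifuged. Amines were quantified by LC–triple-quadrupole MS (dynamic MRM) against external calibration curves and drift-corrected within batch. Each value is the fold change versus plate DMSO controls, averaged over 2 biological replicates.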
# [6] = tested on: Clostridium sporogenes DSM 1664; assay: fold change of Tryptamine concentration vs plate DMSO controls (fold change (ratio)); higher = more amine produced, active = hit call of the paper (significant change in both replicates, either direction)
# Procedure, shortened: as §2
# [7] = tested on: Ruminococcus gnavus DSM 108212; assay: as above
# Procedure, shortened: as §2
# Escherichia coli IAI1 [8] = assay: fold change of Putrescine concentration vs plate DMSO controls (fold change (ratio)); higher = more amine produced, active = hit call of the paper (significant change in both replicates, either direction)
# Procedure, shortened: as §2
# [9] = tested on: Klebsiella aerogenes DSM 30053; assay: as above
# Procedure, shortened: as §2
# Escherichia coli IAI1 [10] = assay: fold change of Cadaverine concentration vs plate DMSO controls (fold change (ratio)); higher = more amine produced, active = hit call of the paper (significant change in both replicates, either direction)
# Procedure, shortened: as §2
# [11] = tested on: Klebsiella aerogenes DSM 30053; assay: as above
# Procedure, shortened: as §2
# [12] = tested on: Ruminococcus gnavus DSM 108212; assay: fold change of 2-Phenylethylamine concentration vs plate DMSO controls (fold change (ratio)); higher = more amine produced, active = hit call of the paper (significant change in both replicates, either direction)
# Procedure, shortened: as §2
Compound,growth [1],growth (Escherichia coli IAI1 [2]),growth [3],growth [4],fold change of Histamine concentration [5],fold change of Tryptamine concentration [6],fold change of Tryptamine concentration [7],fold change of Putrescine concentration (Escherichia coli IAI1 [8]),fold change of Putrescine concentration [9],fold change of Cadaverine concentration (Escherichia coli IAI1 [10]),fold change of Cadaverine concentration [11],fold change of 2-Phenylethylamine concentration [12]
CCCSP(=O)(OCC)Oc1ccc(Br)cc1Cl (stereo not drawn),0.919,0.968,1.03,0.964,1.01 (inactive),1.03 (inactive),0.941 (inactive),1 (inactive),1.02 (inactive),1.03 (inactive),0.995 (inactive),0.9 (inactive)
CCOP(=S)(OCC)Oc1cc(C)nc(C(C)C)n1,0.996,1.01,0.998,1.15,1.04 (inactive),1.03 (inactive),0.997 (inactive),1 (inactive),1 (inactive),1.01 (inactive),1 (inactive),1 (inactive)
Nc1nc(N)nc(N)n1 [Melamine],0.88,0.99,0.966,1.11,0.958 (inactive),1.05 (inactive),1.01 (inactive),0.988 (inactive),0.956 (inactive),0.95 (inactive),1.01 (inactive),1.05 (inactive)
O=[N+]([O-])O[C@@H]1CO[C@H]2[C@@H]1OC[C@@H]2O [Isosorbide mononitrate],0.988,0.984,1.07,1.31,0.975 (inactive),0.938 (inactive),0.984 (inactive),0.959 (inactive),1.05 (inactive),0.975 (inactive),1.04 (inactive),0.946 (inactive)
C#CCN1C(=O)COc2cc(F)c(N3C(=O)C4=C(CCCC4)C3=O)cc21,0.947,0.989,1,0.933,1.02 (inactive),1.14 (inactive),0.98 (inactive),1.01 (inactive),1.01 (inactive),1.04 (inactive),0.988 (inactive),0.969 (inactive)
O=C1C2(Cl)C3(Cl)C4(Cl)C(Cl)(Cl)C5(Cl)C3(Cl)C1(Cl)C5(Cl)C24Cl (stereo not drawn),0,1.09,1.04,,1.07 (inactive),0.0206 (active),0.27 (active),1.05 (inactive),1.07 (inactive),1.14 (inactive),1.05 (inactive),0.297 (inactive)
CCOc1cc(Oc2ccc(C(F)(F)F)cc2Cl)ccc1[N+](=O)[O-],1.13,0.996,1,0.995,0.981 (inactive),1.06 (inactive),1.04 (inactive),0.953 (inactive),0.943 (inactive),0.933 (inactive),1.08 (inactive),1.05 (inactive)
